Assay results taken from PubChem BioAssay (NCI).
“And” between values parts separate entries of the source, which are not always exact repeats. Equal values may be shown once. This is part of a sample that, as a whole, favours compounds with a hit. Of some 79,000 tested, about 15% had one in any assay. A structure can be active in one record and inactive in another. The source made the active and inactive calls. No stated cut-off is given here; in the data, active means growth inhibition above about 70%; inactive means the rest.

Legend:
[1] = NCI Yeast Anticancer Drug Screen. Data for the rad52 strain (AID 147);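 further: 0% = growth of vehicle-treated control cultures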; conditions: S. cerevisiae rad52 mutant growth inhibition, stronger effect = higher value
Method in brief: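 Inhibition of yeast growth, referenced to vehicle controls, was the measured output for a strain with defective DNA damage repair.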

[2] = NCI Yeast Anticancer Drug Screen. Data for the wt1 strain (AID 149);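 further: 0% = growth of vehicle-treated wt1 cultures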; conditions: S. cerevisiae wt1 strain (SPY 50644) growth inhibition, stronger effect = higher value
Method in brief: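 Each compound is tested on wt1 yeast and the loss of growth versus vehicle gives the inhibition value.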

[3] = NCI Yeast Anticancer Drug Screen. Data for the rad50EPP+ strain (AID 151);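 further: 0% = growth of vehicle-treated control cultures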; conditions: S. cerevisiae rad50 mutant strain, stronger effect = higher value
Method in brief: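 Genetically defined yeast (rad50EPP+, DNA damage repair alteration) is grown with compound, and inhibition of growth is expressed relative to vehicle-treated controls.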

[4] = NCI Yeast Anticancer Drug Screen. Data for the mgt1 strain (AID 153); conditions: S. cerevisiae mgt1 mutant growth inhibition, stronger effect = higher value
Method in brief: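 In the mgt1 strain, test compounds were added and growth inhibition was determined relative to vehicle-treated controls.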

[5] = NCI Yeast Anticancer Drug Screen. Data for the rad50 strain (AID 155);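 further: 0% = growth of vehicle-only cultures of the same strain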; conditions: S. cerevisiae rad50 strain growth inhibition, stronger effect = higher value
Method in brief: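 Vehicle-treated cultures provide the reference for the growth inhibition reported for compound-exposed, repair-deficient yeast.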

[6] = NCI Yeast Anticancer Drug Screen. Data for the mec2-1 strain (AID 157); conditions: S. cerevisiae mec2-1 strain, stronger effect = higher value
Method in brief: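 Each compound was tested on mec2-1 yeast, a strain altered in DNA damage repair or cell cycle control. Growth inhibition is reported relative to vehicle.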

[7] = NCI Yeast Anticancer Drug Screen. Data for the sgs1 mgt1 strain (AID 161);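 further: 0% = growth of cultures given vehicle only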; conditions: S. cerevisiae sgs1 mgt1 strain, stronger effect = higher value
Method in brief: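 Inhibition of yeast growth, normalised to vehicle-treated controls, is reported for a strain bearing genetic alterations in DNA damage repair.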

[8] = NCI Yeast Anticancer Drug Screen. Data for the CLN2oe strain (AID 163);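 further: 0% = growth of vehicle-only control cultures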; conditions: S. cerevisiae CLN2oe strain, stronger effect = higher value
Method in brief: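 First, the altered yeast strain was treated with each compound; second, its growth was measured; finally, inhibition was derived by comparison with vehicle controls.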

[9] = NCI Yeast Anticancer Drug Screen. Data for the cln2 rad14 strain (AID 165);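 further: 0% = growth equal to vehicle treated cultures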; conditions: S. cerevisiae cln2 rad14 strain, stronger effect = higher value
Method in brief: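 Test compounds were added to cln2 rad14 yeast cultures; inhibition of growth was then determined by comparison with vehicle treatment.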

[10] = NCI Yeast Anticancer Drug Screen. Data for the bub3 strain (AID 167); conditions: S. cerevisiae bub3 mutant strain, stronger effect = higher value
Method in brief: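 Mutant yeast screening strain plus compound; vehicle-treated cultures serve as the 0% inhibition reference.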

[11] = NCI Yeast Anticancer Drug Screen. Data for the wt2 strain (AID 169); conditions: S. cerevisiae wt2 strain growth inhibition, stronger effect = higher value
Method in brief: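 The panel's yeast strains carry defined changes in DNA repair or cell cycle genes. Each strain is grown with compound, and growth loss is scored relative to vehicle.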

[12] = NCI Yeast Anticancer Drug Screen. Data for the mlh1 strain (AID 171);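 further: 0% = growth of vehicle-treated control cultures of the same strain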; conditions: S. cerevisiae mlh1 strain growth inhibition, stronger effect = higher value
Method in brief: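 Inhibition values reflect reduced yeast growth in the presence of compound, referenced to vehicle controls, using a strain chosen for its alteration in DNA repair or cell cycle control.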

[13] = NCI Yeast Anticancer Drug Screen. Data for the sgs1 strain (AID 173);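 further: 0% = growth of vehicle-only control cultures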; conditions: S. cerevisiae sgs1 mutant, stronger effect = higher value
Method in brief: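 Vehicle-treated cultures served as reference for growth inhibition of a yeast strain altered in DNA damage repair or cell cycle control after compound exposure.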

[14] = NCI Yeast Anticancer Drug Screen. Data for the mlh1 rad18 strain (AID 175); conditions: S. cerevisiae mlh1 rad18 strain growth inhibition, stronger effect = higher value
Method in brief: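 Inhibition values reflect reduced growth of mutant yeast versus vehicle-treated controls following compound exposure; the mutations affect DNA damage repair.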

[15] = NCI Yeast Anticancer Drug Screen. Data for the rad18 strain (AID 177); conditions: S. cerevisiae rad18 mutant growth inhibition, stronger effect = higher value
Method in brief: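 Steps: expose repair-mutant yeast to compound; measure growth; express as inhibition relative to vehicle control.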

[16] = NCI Yeast Anticancer Drug Screen. Data for the rad14 strain (AID 159);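 further: 0% = growth of vehicle-treated control cultures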; conditions: S. cerevisiae rad14 strain growth inhibition, stronger effect = higher value
Method in brief: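 Inhibition of growth is reported for a repair-deficient yeast mutant following compound treatment, calculated relative to cultures that received vehicle.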

[17] = at 5.0 µM (retest, dose inferred, filed as 0.5)
[18] = at 50.0 µM (retest, dose inferred, filed as 5.0)

Measured: growth inhibition

CC[N+](CC)(CC)c1ccccc1
inactive: [1]; at 1.2 µM 8% | [1]; at 3.7 µM -7% | [1]; at 11.0 µM 0% | [1]; at 33.0 µM -3% | [1]; at 100.0 µM -6% | [2]; at 1.2 µM -21% | [2]; at 3.7 µM -27% | [2]; at 11.0 µM -28% | [2]; at 33.0 µM -26% | [2]; at 100.0 µM -28% | [3]; at 1.2 µM -8% | [3]; at 3.7 µM -14% | [3]; at 11.0 µM -14% | [3]; at 33.0 µM -22% | [3]; at 100.0 µM -20% | [4]; at 1.2 µM 1% | [4]; at 3.7 µM 1% | [4]; at 11.0 µM -6% | [4]; at 33.0 µM 8% | [4]; at 100.0 µM -8% | [5]; at 1.2 µM 19% | [5]; at 3.7 µM 24% | [5]; [17] 17% | [5]; at 11.0 µM 16% | [5]; at 33.0 µM 14% | [5]; at 50.0 µM 62.5% | [5]; at 100.0 µM 21% | [6]; at 1.2 µM -5% | [6]; at 3.7 µM -3% | [6]; [17] 35% | [6]; at 11.0 µM -8% | [6]; at 33.0 µM 1% | [6]; at 50.0 µM -1.75% | [6]; at 100.0 µM 8% | [7]; [17] -21% | [7]; [18] -13% | [7]; at 50.0 µM 39.8% | [8]; at 1.2 µM 16% | [8]; at 3.7 µM 5% | [8]; at 11.0 µM 8% | [8]; at 33.0 µM -11% | [8]; at 100.0 µM -8% | [9]; [17] 20% | [9]; [18] 33% | [9]; at 50.0 µM 24.1% | [10]; at 1.2 µM 16% | [10]; at 3.7 µM 15% | [10]; [17] 31% | [10]; at 11.0 µM 15% | [10]; at 33.0 µM 19% | [10]; [18] 26% | [10]; at 100.0 µM 11% | [11]; at 1.2 µM -23% | [11]; at 3.7 µM -32% | [11]; at 11.0 µM -32% | [11]; at 33.0 µM -23% | [11]; at 100.0 µM -30% | [12]; at 1.2 µM -26% | [12]; at 3.7 µM -46% | [12]; at 11.0 µM -43% | [12]; at 33.0 µM -43% | [12]; at 100.0 µM -42% | [13]; at 1.2 µM -15% | [13]; at 3.7 µM -21% | [13]; at 11.0 µM -22% | [13]; at 33.0 µM -19% | [13]; at 100.0 µM -23% | [14]; [17] 30% | [14]; at 50.0 µM 26.2% | [15]; at 1.2 µM 3% | [15]; at 3.7 µM 10% | [15]; at 11.0 µM 6% | [15]; at 33.0 µM 3% | [15]; at 100.0 µM 10%
active: [5]; [18] 98% | [6]; [18] 98% | [10]; at 50.0 µM 75.5% | [14]; [18] 99%

COc1ccc(C(=O)C(CN(C)C)CN(C)C)cc1
inactive: [1]; at 1.2 µM -14% | [1]; at 3.7 µM 30% | [1]; at 11.0 µM 30% | [1]; at 33.0 µM 29% | [1]; at 100.0 µM 48% | [2]; at 1.2 µM -5% | [2]; at 3.7 µM -1% | [2]; at 11.0 µM -4% | [2]; at 33.0 µM 3% | [2]; at 100.0 µM 40% | [3]; at 1.2 µM 10% | [3]; at 3.7 µM 19% | [3]; at 11.0 µM 9% | [3]; at 33.0 µM 13% | [3]; at 100.0 µM 17% | [5]; at 1.2 µM 7% | [5]; at 3.7 µM -1% | [5]; [17] 26% and 8% | [5]; at 11.0 µM -2% | [5]; at 33.0 µM 11% | [5]; [18] 52% and 35% | [5]; at 50.0 µM 35.8% and 45.3% | [5]; at 100.0 µM 51% | [6]; at 1.2 µM -20% | [6]; at 3.7 µM -9% | [6]; [17] 14% and 1% | [6]; at 11.0 µM -4% | [6]; at 33.0 µM 9% | [6]; [18] 63% and 41% | [6]; at 100.0 µM 68% | [16]; at 1.2 µM -13% | [16]; at 3.7 µM -8% | [16]; at 11.0 µM -2% | [16]; at 33.0 µM 19% | [16]; at 100.0 µM 24% | [7]; [17] 34% and 14% | [7]; [18] 59% and 35% | [7]; at 50.0 µM 32.8% and 61.8% | [8]; at 1.2 µM 15% | [8]; at 3.7 µM 12% | [8]; at 11.0 µM 6% | [8]; at 33.0 µM 33% | [8]; at 100.0 µM 46% | [9]; [17] 11% and 20% | [9]; [18] 31% and 36% | [9]; at 50.0 µM 21.6% and 30.7% | [10]; at 1.2 µM -18% | [10]; at 3.7 µM -5% | [10]; [17] 21% and 19% | [10]; at 11.0 µM -2% | [10]; at 33.0 µM 11% | [10]; [18] 51% and 33% | [11]; at 1.2 µM 12% | [11]; at 3.7 µM 1% | [11]; at 11.0 µM 4% | [11]; at 33.0 µM 36% | [12]; at 1.2 µM -32% | [12]; at 3.7 µM -15% | [12]; at 11.0 µM -13% | [12]; at 33.0 µM 4% | [13]; at 1.2 µM -7% | [13]; at 3.7 µM 29% | [13]; at 11.0 µM 26% | [13]; at 33.0 µM 32% | [14]; [17] 57% and 12% | [14]; at 50.0 µM 8.1% and 64.3% | [15]; at 1.2 µM -3% | [15]; at 3.7 µM -8% | [15]; at 11.0 µM -23% | [15]; at 33.0 µM -3% | [15]; at 100.0 µM 66%
92% (active) and 27% (inactive): [14]; [18]
0.15% (inactive) and 75.1% (active): [10]; at 50.0 µM
active: [6]; at 50.0 µM 74.2% and 75.8% | [10]; at 100.0 µM 74% | [11]; at 100.0 µM 79% | [12]; at 100.0 µM 74% | [13]; at 100.0 µM 78%
